Values without a mark were called inactive. Records with an inconclusive call do not appear. Calls of active or inactive are those of the source. Unless noted, calls come from the whole dose curve; as a rule, active = well fitted curve in the direction sought with a large enough effect; inconclusive = small, poorly fitted or top-dose-only effect, or another doubt; inactive = no such curve, though single readings can be large; an effect the other way counts as inactive or inconclusive.

The target in experiment [1] is Cytochrome P450 3A4 (Homo sapiens) (UniProt P08684). The experiment in a line: qHTS Assay for Inhibitors and Substrates of Cytochrome P450 3A4 (AID 884). Note: potency is the fitted concentration of half-maximal effect; nearly all actives have a fitted effect of over 50% in size. In short, it runs like this:
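Luminescent readout of luciferin produced by CYP3A4 (20 nM) dealkylation of Luciferin-PPXE, 25 uM (its KM). NADPH-driven reaction ran 60 min at RT after 10 min compound preincubation; data scaled to 57 uM ketoconazole as 100% inhibition.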
(In qHTS, concentration-response curves come from the screen itself.)

The target is the same in experiment [2]. Description: qHTS Assay for Activators of Cytochrome P450 3A4 (AID 885). Note: nearly all actives have a fitted effect of over 65% in size. In short, it runs like this:
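Human CYP3A4 dealkylates Luciferin-PPXE to luciferin, which luciferase detection converts to light. Substrate was at its KM (25uM), buffer 200mM KPO4, reaction 60 min at RT.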

Experiment [3] addresses Cytochrome P450 2C19 (Homo sapiens) (UniProt P33261). Description: qHTS Assay for Inhibitors and Substrates of Cytochrome P450 2C19 (AID 899). Note: potency is the fitted concentration of half-maximal effect; nearly all actives have a fitted effect of over 60% in size. The method in brief:
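5 nM human CYP2C19 with 10uM Luciferin-H EGE (at KM) in 50mM KPO4, compound preincubated 10 min at 37C, then NADPH regeneration for 60 min at 37C. Luciferin read by luminescence after detection reagent; normalized to 57uM ketoconazole as full inhibition.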

The nature of experiment [4]: Confirmation and Secondary Assay for Modulators of Hemoglobin Beta Chain Splicing at IVS2 705 locus (AID 930).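 Note: HeLa cells stably expressing the EGFP-705 splicing reporter; GFP fluorescence per well restored by corrected splicing of the IVS2-705 intron in EGFP.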 In short, it runs like this: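 HeLa IVS2-705 EGFP reporter cells, 500/well, compound 2 d at 37C; correct splicing yields fluorescent EGFP. Control: 500 nM antisense PNA. Read-out: total peak GFP intensity.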
The nature of experiment [5]: S16 Schwann cell PMP22 intronic element firefly luciferase assay (AID 624032). Note: nearly all actives have a fitted effect of over 30% in size. In short, it runs like this:
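Rat S16 Schwann cells stably carrying firefly luciferase driven by a PMP22 intronic element, in 10% FBS, treated 24 h at 37 C. ONE-Glo luminescence normalized to PTC124 control and DMSO (0%); curves classed by r2, magnitude and activity.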

The nature of experiment [6]: S16 Schwann cell PMP22 intronic element beta-lactamase assay (AID 624044; calls by dose curve; note: nearly all actives have a fitted effect of over 15% in size). The method in brief:
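Beta-lactamase reporter under a PMP22 intronic regulatory element in stable S16 rat Schwann cells; 24 h compound exposure. 460 nm blue signal normalized between DMSO (0%) and potassium clavulanate, with 535 nm FRET tracking viability; curves classed by r2 and response.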

In the next experiment the test system is AA1029. The experiment in a line: qHTS profiling for inhibitors of Plasmodium falciparum proliferation (AID 504749). Note: nearly all actives have a fitted effect of over 60% in size. Note: potency is the fitted concentration of half-maximal effect. As to conditions: P. falciparum in erythrocytes, SYBR Green DNA, 72 h; series mostly up to 12.8 µM. The method in brief: (§1)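 Each compound contacts P. falciparum-infected red blood cells for 72 h at 37 C; lysis buffer (Tris, EDTA, saponin, Triton X, SYBR Green I) is added and fluorescence measured next morning; values normalized to controls.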

In the next experiment the test system is CP194. Described as above. The note with it: P. falciparum in erythrocytes, SYBR Green DNA, 72 h; series mostly up to 12.8 µM. In short, it runs like this: as §1
Another experiment concerns CP211. Described as above. The note with it: P. falciparum in erythrocytes, SYBR Green DNA, 72 h; series mostly up to 12.8 µM. In short, it runs like this:
as §1

The subject of a further experiment is CP215. Described as above. The note with it: P. falciparum in erythrocytes, SYBR Green DNA, 72 h; series mostly up to 12.8 µM. The method in brief:
as §1

Another experiment has as its system CP291. The experiment is described as above. As to conditions: P. falciparum in erythrocytes, SYBR Green DNA, 72 h; series mostly up to 12.8 µM. In short, it runs like this:
as §1

The subject of a further experiment is CP335. Described as above. The note with it: P. falciparum in erythrocytes, SYBR Green DNA, 72 h; series mostly up to 12.8 µM. The method in brief: as §1
The next experiment relates to GB4. Described as above. As to conditions: P. falciparum in erythrocytes, SYBR Green DNA, 72 h; series mostly up to 12.8 µM. In short, it runs like this: as §1
Another experiment concerns P93_24. The experiment is described as above. As to conditions: P. falciparum in erythrocytes, SYBR Green DNA, 72 h; series mostly up to 12.8 µM. The method in brief:
as §1

The next experiment deals with P94_40. The experiment is described as above. As to conditions: P. falciparum in erythrocytes, SYBR Green DNA, 72 h; series mostly up to 12.8 µM. In short, it runs like this: as §1
The test system of a further experiment is PC26. The description is as above. As to conditions: P. falciparum in erythrocytes, SYBR Green DNA, 72 h; series mostly up to 12.8 µM. The method in brief:
as §1

The next experiment deals with TAB109. Described as above. The note with it: P. falciparum in erythrocytes, SYBR Green DNA, 72 h; series mostly up to 12.8 µM. The method in brief: as §1
The subject of another experiment is W2. The experiment is described as above. The note with it: P. falciparum in erythrocytes, SYBR Green DNA, 72 h; series mostly up to 12.8 µM. The method in brief: as §1
For another experiment, the system named is 7G8. Described as above. The note with it: P. falciparum in erythrocytes, SYBR Green DNA, 72 h; series mostly up to 12.8 µM. In short, it runs like this:
as §1

Chain of Cytochrome P450 3A4 (Homo sapiens) (P08684 whole entry, looked up): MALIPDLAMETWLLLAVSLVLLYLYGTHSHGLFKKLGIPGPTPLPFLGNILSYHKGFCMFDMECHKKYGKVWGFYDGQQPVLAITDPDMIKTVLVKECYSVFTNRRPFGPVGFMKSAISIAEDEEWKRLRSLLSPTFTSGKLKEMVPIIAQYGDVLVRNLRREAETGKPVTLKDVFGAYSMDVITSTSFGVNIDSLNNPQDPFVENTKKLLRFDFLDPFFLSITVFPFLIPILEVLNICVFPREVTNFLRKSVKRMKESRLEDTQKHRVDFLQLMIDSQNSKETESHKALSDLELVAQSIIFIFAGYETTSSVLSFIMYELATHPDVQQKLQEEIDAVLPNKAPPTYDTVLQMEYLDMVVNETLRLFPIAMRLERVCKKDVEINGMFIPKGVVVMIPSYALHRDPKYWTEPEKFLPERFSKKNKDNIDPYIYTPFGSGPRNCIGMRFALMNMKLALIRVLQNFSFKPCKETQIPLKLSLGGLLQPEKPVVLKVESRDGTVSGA
Chain of Cytochrome P450 2C19 (Homo sapiens) (P33261 whole entry, looked up): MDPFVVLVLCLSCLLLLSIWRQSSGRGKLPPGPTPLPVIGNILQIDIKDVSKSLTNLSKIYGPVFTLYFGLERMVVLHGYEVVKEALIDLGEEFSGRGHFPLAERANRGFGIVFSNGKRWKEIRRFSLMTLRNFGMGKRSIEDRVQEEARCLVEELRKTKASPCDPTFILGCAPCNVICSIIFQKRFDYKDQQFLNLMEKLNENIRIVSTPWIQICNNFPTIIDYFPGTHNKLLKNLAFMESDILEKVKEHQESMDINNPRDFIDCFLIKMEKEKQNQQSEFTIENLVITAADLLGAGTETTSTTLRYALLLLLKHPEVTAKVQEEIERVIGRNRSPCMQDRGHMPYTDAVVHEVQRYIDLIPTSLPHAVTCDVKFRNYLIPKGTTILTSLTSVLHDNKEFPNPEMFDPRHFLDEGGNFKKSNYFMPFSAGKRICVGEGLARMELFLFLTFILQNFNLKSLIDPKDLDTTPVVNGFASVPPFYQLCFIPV

For `CS(=O)(=O)Nc1cccc(-c2nc(Nc3ccc(F)cc3)c3ccccc3n2)c1`, the Potency in [1] was 6.31 µM (active); in [3], 7.94 µM (active). In addition, the Potency entry in experiment [2] and in experiment [4] was “inactive” each time.

Turning to `CC(=C(CCOP(=O)(O)O)SC(=O)c1ccccc1)N(C=O)Cc1cnc(C)nc1N`, the Potency result (in experiment [4]; in experiment [5]; in [6]; in the experiment on AA1029; in the experiment with CP194; in the experiment on CP211) was “inactive” each time. Also, the Potency result in the experiment on CP215, in the experiment with CP291, in the experiment with CP335, in the experiment with GB4, in the experiment with P93_24 and with P94_40 was “inactive” each time. The Potency result in the experiment with PC26, with TAB109 and with W2 was “inactive” each time.

Take `CC(C)NC[C@H]1CCc2cc(CO)c([N+](=O)[O-])cc2N1`: the Potency entry (in [5]; with 7G8; in the experiment on AA1029; in the experiment on CP194; in the experiment on CP215; in the experiment with CP291) was “inactive” each time. Moreover, the Potency result in the experiment on CP335, with GB4, in the experiment on P93_24, in the experiment with P94_40, in the experiment on PC26 and in the experiment on TAB109 was “inactive” in each case. Besides, the Potency entry in the experiment with W2 was “inactive”.

For `CCN[C@@H]1CN(CCCOC)S(=O)(=O)c2sc(S(N)(=O)=O)cc21`, the Potency result (in experiment [5]; in experiment [6]; with 7G8; with AA1029; in the experiment on CP194; with CP211) was “inactive” each time. In addition, the Potency entry in the experiment with CP215, in the experiment on CP291, in the experiment on CP335, with GB4, in the experiment on P93_24 and in the experiment on PC26 was “inactive” in each case. For the same compound, the Potency entry with TAB109 and with W2 was “inactive” each time.

`Cn1nnnc1SCC1=C(C(=O)O)N2C(=O)[C@@H](NC(=O)[C@@H](O)c3ccccc3)[C@@H]2SC1`: the Potency entry (in experiment [5]; in experiment [6]; with AA1029; in the experiment with CP194; in the experiment with CP211; in the experiment with CP215) was “inactive” throughout. In addition, the Potency entry in the experiment with CP335, in the experiment on GB4, with P93_24, with P94_40, in the experiment with PC26 and in the experiment on TAB109 was “inactive” throughout. The Potency result with W2 was “inactive”.

As to `COc1cc2nc(N3CCN(C(=O)[C@@H]4COc5ccccc5O4)CC3)nc(N)c2cc1OC`, the Potency entry (in experiment [5]; in [6]; in the experiment on CP215) was “inactive” in each case. Besides, the values for the Potency with 7G8 and with W2 were 7.08 µM (active) and 5.36 µM (active), respectively.

As for `C=C1c2c(Cl)ccc(O)c2C(O)=C2C(=O)[C@@]3(O)C(O)=C(C(N)=O)C(=O)[C@@H](N(C)C)[C@@H]3[C@@H](O)[C@H]12`, the Potency result (in experiment [5]; in experiment [6]; in the experiment with CP211; in the experiment on CP215; with CP291; with P94_40) was “inactive” throughout. The Potency with 7G8 is 3.16 µM (active); in the experiment with W2, 6.42 µM (active).

In the case of `CS(=O)(=O)c1ccc([C@H](O)[C@H](CF)NC(=O)C(Cl)Cl)cc1`, the Potency entry in [5] was “inactive”.

With `CCCCC[C@H](O)/C=C\[C@@H]1[C@H](O)CC(=O)[C@@H]1CCCCCCC(=O)O`, the Potency result (in experiment [5]; in the experiment with AA1029; in the experiment on CP211; in the experiment with CP215; with CP291; with CP335) was “inactive” each time. Further, the Potency result in the experiment with P94_40, in the experiment on PC26 and in the experiment with TAB109 was “inactive” throughout.

On to `CO[C@H]1[C@H](O[C@H]2O[C@@H](C)[C@@H](O[C@@H]3C[C@](C)(O)[C@H](O)[C@H](C)O3)[C@@H](N(C)C)[C@@H]2O)[C@@H](CC=O)C[C@@H](C)[C@@H](O[C@H]2CC[C@H](N(C)C)[C@H](C)O2)/C=C\C=C/C[C@@H](C)OC(=O)C[C@H]1O`, for which the Potency result (in [5]; in the experiment with PC26) was “inactive” each time. The Potency in the experiment with TAB109 was 1.58 µM (active); with W2, 3.22 µM (active).

`O=C1O[C@@H]([C@@H](O)CO)[C@@H](O)[C@H]1O`: the Potency entry (in experiment [6]; in the experiment on 7G8; with AA1029; in the experiment on CP194; with CP211; with CP215) was “inactive” in each case. Besides, the Potency result in the experiment with CP291, in the experiment on CP335, in the experiment with GB4, in the experiment on P93_24, in the experiment with P94_40 and in the experiment with PC26 was “inactive” each time. In addition, in the experiment with W2, the Potency entry was “inactive”.

Take `C[C@H]1CS(=O)(=O)CCN1/N=C\c1ccc([N+](=O)[O-])o1`: the Potency entry (in experiment [5]; in [6]; with AA1029; in the experiment on CP194; in the experiment on CP211; with CP215) was “inactive” each time. The Potency entry with CP291, in the experiment with CP335, in the experiment with P93_24, in the experiment on P94_40 and with PC26 was “inactive” in each case.

As for `CCCC(=O)Nc1ccc(OC[C@@H](O)CNC(C)C)c(C(C)=O)c1`, the Potency result in experiment [6] is “inactive”.

For `CCCCC[C@H](O)/C=C\[C@H]1[C@H](C/C=C\CCCC(=O)O)[C@@H](O)C[C@H]1O` (tested in a mixture with another compound), the Potency entry (in [5]; in experiment [6]; in the experiment on 7G8; in the experiment with AA1029; with CP194; in the experiment on CP211) was “inactive” throughout. Also, the Potency entry with CP215, in the experiment on CP291, with CP335, in the experiment with GB4, with P93_24 and in the experiment with P94_40 was “inactive” each time. Moreover, the Potency result with PC26, in the experiment on TAB109 and in the experiment with W2 was “inactive” throughout.

Regarding `O[C@@](CCN1CCCC1)(c1ccccc1)C1CCCCC1`, the Potency entry (in experiment [5]; in experiment [6]; with CP291; with CP335; in the experiment with GB4) was “inactive” in each case. The Potency is 4.47 µM (active) in the experiment with 7G8 and 0.455 µM (active) in the experiment on W2.

(Values after PubChem BioAssay (NCATS).)
